Compound activity as filed in PubChem.
In the library only some 19% were active in any assay of this set; here they are far more common.
TDP1 cell CPT: qHTS for Inhibitors of human tyrosyl-DNA phosphodiesterase 1 (TDP1): qHTS in cells in presence of CPT; chicken DT40 Tdp1-/-;hTDP1 cells + 20 nM CPT, ATP luminescence, 48 h; Potency, µM (titrated, usually from 46.2 µM), actives largely listed as inhibitors; 12% of 420,000 active; AID 686979, 2013; note: nearly all actives have a fitted effect of over 55% in size
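Chicken DT40 Tdp1-/- cells complemented with human TDP1, 400 cells/well, exposed to compounds plus 20 nM camptothecin for at least 48 h at 37 C; viability read as ATP content by CellTiter-Glo luminescence.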
DT40 TDP1 no CPT: qHTS for Inhibitors of human tyrosyl-DNA phosphodiesterase 1 (TDP1): qHTS in cells in absence of CPT; 15% of 420,000 active; DT40 Tdp1-/- hTDP1 cells, no CPT, ATP luminescence, 48 h; Potency, µM (series often up to 46.2 µM), hits mostly inhibitors; note: nearly all actives have a fitted effect of over 55% in size
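No-CPT arm: Tdp1-/-;hTDP1 DT40 cells (400/well) plus compounds, incubated ≥48 hr at 37 °C. Readout CellTiter-Glo luminescence.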
IL-1B inflam inh: qHTS for Inhibitors of Inflammasome Signaling: IL-1-beta AlphaLISA Primary Screen; activity change, % at 57.5 µM; AID 743279, 2014; 4.7% of 360,000 active; THP-1 LPS/ATP IL-1B secretion, AlphaLISA, 16 h; active compounds read low; in the data active = activity change below about -50%; inconclusive = mostly about -30% to -49%
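THP-1 cells pretreated 1 hr with compounds (up to 57.5 uM final), then stimulated with LPS (250 ng/mL final) plus ATP (1.25 mM final); secreted IL-1B measured by AlphaLISA after 16 hr, decreased signal indicating inhibition.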
HT1080-NT tox: qHTS for induction of synthetic lethality in tumor cells producing 2HG: qHTS for the HT-1080-NT fibrosarcoma cell line | 1.6% of 360,000 active | AID 686970, 2013 | Potency, µM (series often up to 46.1 µM), actives largely listed as cytotoxic | HT-1080-NT fibrosarcoma viability, CellTiter-Glo ATP luminescence, 48 h;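 note: NT is the 2HG producing partner of a matched IDH1 knockdown line; nearly all actives have a fitted effect of over 55% in size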
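A 48-hour cytotoxicity screen used HT-1080-NT cells plated 2 hours before compound delivery. ATP-based CellTiter-Glo luminescence measured viability, normalized to DMSO and no-cell controls.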
HT1080 IDH1KD tx: qHTS for induction of synthetic lethality in tumor cells producing 2HG: qHTS for the HT-1080-IDH1KD cell line; HT-1080 IDH1 knockdown viability, ATP luminescence, 48 h; Potency, µM (titrated, usually from 46.1 µM), actives largely listed as cytotoxic; 2% of 360,000 active; AID 686971, 2013
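Cytotoxicity counter-line: IDH1KD HT-1080, 48 h, CellTiter-Glo. Curves classed by r2, magnitude and activity.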
A number is an active result; i = inactive; ? = inconclusive; nt = not tested or not shown; ! = not active in a repeat. Unless noted, calls come from the whole dose curve; as a rule, active = well fitted curve in the direction sought with a large enough effect; inconclusive = small, poorly fitted or top-dose-only effect, or another doubt; inactive = no such curve, though single readings can be large; an effect the other way counts as inactive or inconclusive.

SMILES	TDP1 cell CPT	DT40 TDP1 no CPT	IL-1B inflam inh	HT1080-NT tox	HT1080 IDH1KD tx
CN(C)c1ccc(Cn2ccc3ccccc32)cc1	i	22µM	nt	nt	nt
COc1ccc(Cc2c(-c3cccc(Cl)c3)nc3ccc(C)cn23)c(C)c1	16µM	21µM	i	?	?
Cc1ccc(N2C(=O)CC(Sc3ccccc3C(=O)O)C2=O)cc1C (configuration not stated)	4.1µM	12µM	i	i	i
Cc1cccc(N2CCN(C3=NC(=O)C(=C4CCCCC4)S3)CC2)c1	?	?	i	i	i
C=CC[C@@H](CC(=O)N(CCO)Cc1ccccc1)C(=O)N[C@H](COC(=O)[C@@H](CC=C)CC(=O)OC(C)(C)C)Cc1ccccc1	18.4µM	?	?	i	i
CCN(CC)c1ccc(-c2nn3c(-c4ccccc4OC)nnc3s2)cc1	1.3µM	1.16µM	i	1.03µM	?
NC(=O)c1c(NC(=O)c2ccc(F)cc2Cl)sc2c1CCC2	i	i	i	i	i
Cc1ccc(F)cc1NC(=O)CSc1n[nH]c(N)n1	i	i	i	i	i
O=C(O)c1cc2cccc([N+](=O)[O-])c2[nH]1	i	i	nt	i	i
O=C1CCC/C(=N\NC(=O)c2ccc(CSc3cccc4cccnc34)cc2)C1	i	i	i	i	i
Cc1ccc(C2C(C#N)=C(N)Oc3cc(N)ccc32)cc1 (configuration not stated)	i	i	i	i	i
COc1ccc(C(=O)NC(=S)NNC(=O)c2cccc(C)c2)cc1	26µM	23µM	i	i	?
CC(C)(C)C(=O)NNC(=O)c1cc(C(C)(C)C)nn1Cc1ccccc1	i	i	i	i	i
COc1ccc(NC(=O)COc2ccccc2Cc2ccccc2)cc1S(N)(=O)=O	20.6µM	14.6µM	i	i	i
COC(=O)[C@@]12CCCN1[C@H](c1ccc(-c3ccccc3)c(OC)c1)[C@H]1C(=O)N(C)C(=O)[C@H]12	?	i	i	i	i
CNc1cncc(-c2cccc(OC)c2F)n1	i	i	i	?	i
COc1ccc(-n2c(-c3ccc(Cl)cc3)c[n+]3c2CCc2ccccc2-3)cc1	2.91µM	2.31µM	-54.9	23.1µM	8.2µM
COC(=O)C1C(=O)OC(C)(C)C1C(C)C(=O)c1ccccc1 (configuration not stated)	i	i	i	i	i
COc1ccc(/C=N/NC(=O)C2c3ccccc3-c3ccccc32)cc1	?	21µM	i	i	?
CCc1nnc2c(NCc3ccc(F)cc3)nc3ccccc3n12	i	i	nt	nt	nt
COc1ccc(OC)c(NC(=O)c2nc(SCc3ccccc3F)ncc2Cl)c1	10µM!	14.1µM!	nt	nt	nt
O=C(NC1CCCCC1)c1ccc(CSc2nc3ccncc3n2Cc2ccccc2)cc1	?	21µM	nt	nt	nt
Cc1cc(CNC(=S)Nc2cccc(Cl)c2Cl)nn1C	i	i	i	i	i
CCOc1nc(C)cc(C)c1S(=O)(=O)c1cccc(Cl)c1	i	i	i	i	i
Cc1cc(C)nc(N2CCN(C(=O)c3ccc(S(=O)(=O)N4CCCCCC4)cc3)CC2)n1	25.9µM	16.4µM	i	i	i
SMILES	TDP1 cell CPT	DT40 TDP1 no CPT	IL-1B inflam inh	HT1080-NT tox	HT1080 IDH1KD tx
O=C(CSc1nnc(C2CC2)n1C1CC1)c1ccccc1F	i	?	i	i	i
CCOc1ccc(S(=O)(=O)c2c(C(=O)c3ccccc3)cnc3cc4c(cc23)OCCO4)cc1	?	10µM	i	i	i
COc1ccccc1C(=O)NC(CCSC)C(=O)OC(C)C(=O)NC1CC1 (configuration not stated)	i	i	i	i	i
Cc1ccccc1-c1cc2nc(NCCN3CCCC3)n(C)c(=O)c2s1	?	?	i	?	?
CCOC(=O)C1=C(C)N=c2s/c(=C\c3ccc(C(=O)O)cc3)c(=O)n2C1c1ccc(OC)cc1OC (configuration not stated)	?	?	i	i	i
CC1CCCCC12NC(=O)N(CC(=O)Nc1ccccc1F)C2=O (configuration not stated)	i	i	i	i	i
CCc1ccc(-n2c(C)n[nH]c2=S)cc1	i	i	i	i	i
CCOc1ccc(-n2nc3ccc(N)cc3n2)cc1	i	?	i	i	i
O=C(Nc1nc(-c2cccs2)cs1)C1=COCCO1	?	23µM	i	i	i
CCN(CC)S(=O)(=O)c1ccc(-c2csc(=Nc3cccc(C(F)(F)F)c3)n2Cc2ccc3c(c2)OCO3)cc1	?	9.2µM	nt	nt	nt
Cn1c(=O)c2cc(NC(=O)NCCc3ccccc3)ccc2n1Cc1cccc(C(F)(F)F)c1	?	23µM	i	?	?
O=c1c(-c2ccc(F)cc2)nc2cncnc2n1Cc1ccccc1	?	16µM	nt	nt	nt
CCc1cc(Br)ccc1NC(=S)NCCc1ccccc1	?	21µM	?	i	i
CCCCCCSc1ccc(-c2nc3cnccn3c2NC2CCCCC2)cc1	?	?	i	i	i
COc1ccc(C(C)=O)cc1CSc1nnc(Nc2ccccc2C)s1	?	?	i	?	i
COc1ccc(NC(=O)Nc2ccccc2C(N)=O)cc1OC	i	i	i	i	i
O=C(Nc1ccc(N2CCOCC2)c(S(=O)(=O)Nc2ccccc2Cl)c1)c1ccc(F)cc1	?	?	-55.9	i	i
Cc1cccc(CNC(=O)c2ccc(Cn3c(SCc4ccccc4)nc4cccnc43)cc2)c1	?	16µM	nt	nt	nt
COc1ccc2[nH]cc(CCNC(=O)c3ccccc3Cl)c2c1	i	i	i	i	i
O=C(COC(=O)c1ccc(Cl)c(S(=O)(=O)NCc2ccccc2)c1)NCC1CCCO1 (configuration not stated)	i	i	i	i	i
O=C(O)c1c(-c2ccccc2)c(-c2ccccc2)nc2ccccc12	i	i	i	i	i
COc1ccc(-n2nc3c(N4CCC(C(=O)NCCc5ccco5)CC4)nnc(C)c3c2C)cc1	?	?	-51	?	?
Cc1cccn2c(=O)c3cc(C(=O)NCCN4CCOCC4)c(=N)n(Cc4ccc(F)cc4)c3nc12	7.3µM	7.3µM	?	i	?
COCCNc1nc(NCCOc2ccccc2Cl)c2sccc2n1	13µM	16.4µM	i	?	?
O=C(Cc1ccc(Cl)cc1Cl)Nc1ccc(OC(F)F)c(Cl)c1	?	?	i	i	i
